About 79,000 compounds went through this panel and 15% of them were active in at least one assay; those are over-represented in the sample as a whole. Active and inactive are the calls of the source. Cut-off read from the data, not from the text of the source: active = growth inhibition above about 70%; inactive = the rest.
Columns and labels:
[1] = NCI Yeast Anticancer Drug Screen. Data for the rad52 strain (AID 147);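 note: 0% = growth of vehicle-treated control cultures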; settings: S. cerevisiae rad52 mutant growth inhibition, stronger effect = higher value
Procedure, shortened: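 Here a repair-compromised yeast strain receives each compound; its growth is then quantified and normalised to vehicle-only controls.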

[2] = NCI Yeast Anticancer Drug Screen. Data for the rad50EPP+ strain (AID 151);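 note: 0% = growth of vehicle-treated control cultures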; settings: S. cerevisiae rad50 mutant strain, stronger effect = higher value
Procedure, shortened: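 Read-out is yeast growth inhibition relative to vehicle; cells used were the rad50EPP+ strain.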

[3] = NCI Yeast Anticancer Drug Screen. Data for the rad50 strain (AID 155);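 note: 0% = growth of vehicle-only cultures of the same strain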; settings: S. cerevisiae rad50 strain growth inhibition, stronger effect = higher value
Procedure, shortened: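 Vehicle-treated cultures provide the reference for the growth inhibition reported for compound-exposed, repair-deficient yeast.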

[4] = NCI Yeast Anticancer Drug Screen. Data for the mec2-1 strain (AID 157); settings: S. cerevisiae mec2-1 strain, stronger effect = higher value
Procedure, shortened: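 Using mec2-1 yeast: add compound, measure growth, express inhibition versus vehicle-treated cultures.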

[5] = NCI Yeast Anticancer Drug Screen. Data for the rad14 strain (AID 159);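 note: 0% = growth of vehicle-treated control cultures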; settings: S. cerevisiae rad14 strain growth inhibition, stronger effect = higher value
Procedure, shortened: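 Inhibition of growth is reported for a repair-deficient yeast mutant following compound treatment, calculated relative to cultures that received vehicle.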

[6] = NCI Yeast Anticancer Drug Screen. Data for the sgs1 mgt1 strain (AID 161);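 note: 0% = growth of cultures given vehicle only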; settings: S. cerevisiae sgs1 mgt1 strain, stronger effect = higher value
Procedure, shortened: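 Percent growth inhibition was derived by comparing compound-exposed mutant yeast with vehicle-exposed cultures. The strain carries alterations in DNA damage repair.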

[7] = NCI Yeast Anticancer Drug Screen. Data for the CLN2oe strain (AID 163);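 note: 0% = growth of vehicle-only control cultures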; settings: S. cerevisiae CLN2oe strain, stronger effect = higher value
Procedure, shortened: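 Whole-cell yeast growth assay. A strain engineered for altered cell-cycle control received compound, and inhibition relative to vehicle-treated cultures was recorded.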

[8] = NCI Yeast Anticancer Drug Screen. Data for the bub3 strain (AID 167); settings: S. cerevisiae bub3 mutant strain, stronger effect = higher value
Procedure, shortened: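 Mutant yeast screening strain plus compound; vehicle-treated cultures serve as the 0% inhibition reference.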

[9] = NCI Yeast Anticancer Drug Screen. Data for the wt2 strain (AID 169); settings: S. cerevisiae wt2 strain growth inhibition, stronger effect = higher value
Procedure, shortened: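 Treated yeast vs. vehicle-treated yeast: growth inhibition determined.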

[10] = NCI Yeast Anticancer Drug Screen. Data for the mlh1 strain (AID 171);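 note: 0% = growth of vehicle-treated control cultures of the same strain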; settings: S. cerevisiae mlh1 strain growth inhibition, stronger effect = higher value
Procedure, shortened: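 A yeast strain with a defined genetic lesion serves as the test organism. Cultures receive compound or vehicle, and growth is measured.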

[11] = NCI Yeast Anticancer Drug Screen. Data for the mlh1 rad18 strain (AID 175); settings: S. cerevisiae mlh1 rad18 strain growth inhibition, stronger effect = higher value
Procedure, shortened: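 Steps: expose repair-defective yeast to compound; measure growth; express inhibition against vehicle-treated controls.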

[12] = NCI Yeast Anticancer Drug Screen. Data for the rad18 strain (AID 177); settings: S. cerevisiae rad18 mutant growth inhibition, stronger effect = higher value
Procedure, shortened: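 Measured value is growth inhibition of a yeast strain bearing a DNA repair alteration, referenced to vehicle-treated cells.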

[13] = NCI Yeast Anticancer Drug Screen. Data for the cln2 rad14 strain (AID 165);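 note: 0% = growth equal to vehicle treated cultures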; settings: S. cerevisiae cln2 rad14 strain, stronger effect = higher value
Procedure, shortened: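 Yeast strain cln2 rad14, bearing defects in cell cycle control and DNA repair, serves as the test system; values reflect growth inhibition compared with vehicle.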

[14] = NCI Yeast Anticancer Drug Screen. Data for the sgs1 strain (AID 173);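 note: 0% = growth of vehicle-only control cultures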; settings: S. cerevisiae sgs1 mutant, stronger effect = higher value
Procedure, shortened: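 A genetically defined yeast mutant is incubated with the test compound, and its growth is compared to that of the same strain given vehicle.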

[15] = at 5.0 µM (retest, dose inferred, filed as 0.5)
[16] = at 50.0 µM (retest, dose inferred, filed as 5.0)

Measured: growth inhibition

CC1OC(OC2CCCc3c(O)c4c(c(O)c32)C(=O)c2ccccc2C4=O)CC(N)C1O (stereo not drawn)
inactive: [1]; at 1.2 µM 3% | [1]; at 3.7 µM 46% | [2]; at 1.2 µM 10% | [2]; at 3.7 µM 30% | [3]; at 1.2 µM -49% | [3]; at 3.7 µM 41% | [3]; [15] 60% | [4]; at 1.2 µM 0% | [4]; at 3.7 µM -2% | [4]; [15] 8% | [4]; at 11.0 µM 4% | [4]; at 50.0 µM 53% | [5]; at 1.2 µM 2% | [5]; at 3.7 µM 12% | [5]; at 11.0 µM 55% | [6]; [15] 14% | [7]; at 1.2 µM 2% | [7]; at 3.7 µM -1% | [7]; at 11.0 µM 2% | [8]; at 1.2 µM -4% | [8]; at 3.7 µM -5% | [8]; [15] 2% | [8]; at 11.0 µM -7% | [8]; at 50.0 µM 52.8% | [9]; at 1.2 µM 4% | [9]; at 3.7 µM 9% | [9]; at 11.0 µM 61% | [10]; at 1.2 µM -11% | [10]; at 3.7 µM -6% | [10]; at 11.0 µM 16% | [11]; [15] 12% | [11]; at 50.0 µM 66.2% | [12]; at 1.2 µM -8% | [12]; at 3.7 µM 0% | [12]; at 11.0 µM 8%
active: [1]; at 11.0 µM 94% | [1]; at 33.0 µM 98% | [1]; at 100.0 µM 99% | [2]; at 11.0 µM 73% | [2]; at 33.0 µM 97% | [2]; at 100.0 µM 98% | [3]; at 11.0 µM 95% | [3]; at 33.0 µM 99% | [3]; [16] 98% | [3]; at 50.0 µM 80.7% | [3]; at 100.0 µM 98% | [4]; at 33.0 µM 82% | [4]; [16] 99% | [4]; at 100.0 µM 99% | [5]; at 33.0 µM 99% | [5]; at 100.0 µM 99% | [6]; [16] 98% | [6]; at 50.0 µM 70.5% | [7]; at 33.0 µM 84% | [7]; at 100.0 µM 98% | [8]; at 33.0 µM 89% | [8]; [16] 98% | [8]; at 100.0 µM 98% | [9]; at 33.0 µM 97% | [9]; at 100.0 µM 99% | [10]; at 33.0 µM 94% | [10]; at 100.0 µM 99% | [11]; [16] 99% | [12]; at 33.0 µM 90% | [12]; at 100.0 µM 99%

Cc1cccc(/C=N\NC(=S)N2CCCCC2)n1
inactive: [1]; at 1.2 µM -17% | [1]; at 3.7 µM 67% | [2]; at 1.2 µM -10% | [2]; at 3.7 µM -17% | [3]; at 1.2 µM 19% | [3]; at 3.7 µM 57% | [4]; at 1.2 µM -41% | [5]; at 1.2 µM -19% | [7]; at 1.2 µM 8% | [8]; at 1.2 µM -2% | [9]; at 1.2 µM 7% | [10]; at 1.2 µM -33% | [10]; at 3.7 µM 63% | [14]; at 1.2 µM 2% | [12]; at 1.2 µM -7%
active: [1]; at 11.0 µM 97% | [1]; at 33.0 µM 98% | [1]; at 100.0 µM 97% | [2]; at 11.0 µM 86% | [2]; at 33.0 µM 97% | [2]; at 100.0 µM 97% | [3]; [15] 98% | [3]; at 11.0 µM 97% | [3]; at 33.0 µM 97% | [3]; [16] 100% | [3]; at 50.0 µM 88.8% | [3]; at 100.0 µM 98% | [4]; at 3.7 µM 93% | [4]; [15] 97% | [4]; at 11.0 µM 98% | [4]; at 33.0 µM 99% | [4]; [16] 100% | [4]; at 50.0 µM 93.2% | [4]; at 100.0 µM 98% | [5]; at 3.7 µM 90% | [5]; at 11.0 µM 98% | [5]; at 33.0 µM 98% | [5]; at 100.0 µM 98% | [6]; [15] 97% | [6]; [16] 99% | [6]; at 50.0 µM 91.5% | [7]; at 3.7 µM 85% | [7]; at 11.0 µM 98% | [7]; at 33.0 µM 98% | [7]; at 100.0 µM 91% | [13]; [15] 98% | [13]; [16] 100% | [13]; at 50.0 µM 92.8% | [8]; at 3.7 µM 93% | [8]; [15] 97% | [8]; at 11.0 µM 98% | [8]; at 33.0 µM 99% | [8]; [16] 99% | [8]; at 50.0 µM 91.8% | [8]; at 100.0 µM 99% | [9]; at 3.7 µM 92% | [9]; at 11.0 µM 99% | [9]; at 33.0 µM 99% | [9]; at 100.0 µM 95% | [10]; at 11.0 µM 98% | [10]; at 33.0 µM 98% | [10]; at 100.0 µM 99% | [14]; at 3.7 µM 93% | [14]; at 11.0 µM 98% | [14]; at 33.0 µM 99% | [14]; at 100.0 µM 98% | [11]; [15] 98% | [11]; [16] 99% | [11]; at 50.0 µM 88.7% | [12]; at 3.7 µM 92% | [12]; at 11.0 µM 97% | [12]; at 33.0 µM 98% | [12]; at 100.0 µM 98%

— PubChem BioAssay (NCI)
